# Legend:
# Assay in all cases: PBM binding z-score (relative to random genomic background probes); higher = stronger binding; sequences stand for … in GC…GCGATTGACAGCGTAGAATGAAGG
# [1] = test system: FXR:RXRa (NR concentration 270 nM, RXRa partner concentration 90 nM)
# Outline: (§1)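 Each nuclear receptor dimer, without ligand, was incubated for 1 h on custom Agilent 4×180K protein-binding microarrays. Binding was detected with antibodies against each partner (one per run), and scanned fluorescence was regression-normalized. The binding z-scores are referenced to random human genomic background probes.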
# [2] = test system: LXRa:RXRa (NR concentration 270 nM, RXRa partner concentration 90 nM)
# Outline: as §1
# [3] = test system: LXRa homodimer (NR concentration 270 nM)
# Outline: as §1
# [4] = test system: LXRb:RXRa (NR concentration 270 nM, RXRa partner concentration 90 nM)
# Outline: as §1
# [5] = test system: LXRb homodimer (NR concentration 270 nM)
# Outline: as §1
# [6] = test system: PPARa:RXRa (NR concentration 270 nM, RXRa partner concentration 90 nM)
# Outline: as §1
# [7] = test system: PPARg:RXRa (NR concentration 180 nM, RXRa partner concentration 90 nM)
# Outline: as §1
# [8] = test system: PPARg:RXRa 270nM:90nM, anti-RXR (NR concentration 270 nM, RXRa partner concentration 90 nM)
# Outline: as §1
# [9] = test system: PPARg:RXRa 30nM:10nM, anti-RXR (NR concentration 30 nM, RXRa partner concentration 10 nM)
# Outline: as §1
# [10] = test system: PPARg:RXRa 90nM:30nM, anti-RXR (NR concentration 90 nM, RXRa partner concentration 30 nM)
# Outline: as §1
# [11] = test system: PPARg:RXRa DBDmut IVT, anti-RXR (DBD mutation: RXRa K156A/R161A, NR concentration 270 nM, RXRa partner concentration 90 nM)
# Outline: as §1
# [12] = test system: PPARg:RXRa IVT, anti-PPARg (NR concentration 270 nM, RXRa partner concentration 90 nM)
# Outline: as §1
# [13] = test system: PPARg DBDmut:RXRa IVT, anti-PPARg (DBD mutation: PPARg1 K132A/R137A, NR concentration 270 nM, RXRa partner concentration 90 nM)
# Outline: as §1
# [14] = test system: PPARg DBDmut IVT, anti-PPARg (DBD mutation: PPARg1 K132A/R137A, NR concentration 270 nM)
# Outline: as §1
# [15] = test system: PPARg homodimer (NR concentration 180 nM)
# Outline: as §1
# [16] = test system: PXR:RXRa (NR concentration 270 nM, RXRa partner concentration 90 nM)
# Outline: as §1
# [17] = test system: PXR homodimer (NR concentration 270 nM)
# Outline: as §1
# [18] = test system: RARa:RXR (NR concentration 270 nM, RXRa partner concentration 90 nM)
# Outline: as §1
# [19] = test system: RARa homodimer (NR concentration 270 nM)
# Outline: as §1
# [20] = test system: RARb:RXRa (NR concentration 270 nM, RXRa partner concentration 90 nM)
# Outline: as §1
Sequence,PBM binding z-score [1],PBM binding z-score [2],PBM binding z-score [3],PBM binding z-score [4],PBM binding z-score [5],PBM binding z-score [6],PBM binding z-score [7],PBM binding z-score [8],PBM binding z-score [9],PBM binding z-score [10],PBM binding z-score [11],PBM binding z-score [12],PBM binding z-score [13],PBM binding z-score [14],PBM binding z-score [15],PBM binding z-score [16],PBM binding z-score [17],PBM binding z-score [18],PBM binding z-score [19],PBM binding z-score [20]
TCATATAGGTAAATGCTACGTGAAAGTCCGATCT,0.931,0.681,0.145,0.726,0.254,0.91,0.924,2.02,3.64,2.58,3.82,2.01,1.39,1.49,0.811,0.667,0.362,0.641,0.913,0.222
CAAACTAGGTCAAGGTCAAACTCGGTTTGTGCCA,7.27,5.63,4.45,4.69,1.71,6.2,9.59,7.65,6.72,7.91,7.83,8.72,1.79,1.1,2.32,5.44,2.6,5.03,1.19,5.27
ATCTCTAGGTAAAGTTCAGTGTAAGATCGATAGA,1.55,2.13,2.27,1.55,1.1,2.47,3.17,4.49,2.44,4.28,2.66,2.9,1.2,1.55,2.13,2.21,2.38,1.53,1.49,2.56
ACTATTAGTTGACTTAGGGCAACCGTTACGACGC,0.212,0.547,0.268,0.434,0.514,0.372,0.776,0.417,0.154,0.461,0.596,0.527,1.12,0.546,0.51,0.554,0.502,0.863,0.271,0.949
CCTTACGGGTCGCTCCAGGTTATAGCATCGGAGT,1.38,2.13,-0.172,0.57,-0.524,1.24,0.136,0.211,-0.551,-0.391,0.145,0.244,-1.18,-0.791,0.495,1.93,-0.171,1.02,-0.313,1.22
TCTTGTAGATCAATAGAGGTTAAGAAGGTGCGCT,0.831,2.82,0.464,1.44,-0.193,2,0.18,1.52,2.75,1.95,1.45,0.982,-0.0465,0.519,0.274,2.12,-0.00143,1.94,0.262,0.921
TAGCCTAGGTCATCGGGCCAGTATAGTACGCATC,4.52,3.33,0.51,2.29,0.0366,3.91,3.13,3.04,0.482,2.16,1.44,3.19,0.181,-0.303,1.03,1.81,-0.265,2.58,-0.0244,3.9
TCATATAGGTAGTACAGGTGAAAGTCGGCATCTA,1.11,1.01,0.38,0.84,0.0864,1.2,0.65,2.23,3.57,3.13,2.26,1.52,1.27,1.09,1.08,0.715,0.204,1.16,1.16,0.562
TCTTGTAGAGCAATAGAGGTTAAGAAAGTGCGCT,0.316,2.34,0.104,1.18,-0.745,1.92,0.157,1.31,1.69,1.55,1.71,1.36,-0.0371,0.131,-0.051,2.73,-0.322,1.25,-0.851,0.425
TTAGCAAGGTGAAAGGTCGTTGATGCACGCCTTG,3.42,2.78,-0.037,2.47,-0.713,5.24,8.3,7.95,8.33,9.55,2.15,4.63,0.373,-0.113,1.42,3.85,0.158,5.72,-0.524,2.98
CCTAATGGGCCATTCAGAGGTCATTGATCATATG,2.75,4.67,6.94,4.05,1.04,3.68,1.37,2.27,0.458,1.54,2.5,2.39,0.168,0.266,2.02,4.59,1.84,4.39,0.847,3.27
CGTCCAAGGTCCAAGGTCAGTGAAGAGATGACGG,1.55,1.08,0.179,1.1,-0.433,2.37,1.65,2.35,0.473,1.66,-0.345,0.595,-0.804,-0.592,1.34,1.67,0.584,2.28,0.674,3.29
TCTAGTTGGTCACGGAAGTCACACACGACGGGTA,0.525,0.526,0.27,0.598,0.323,1.21,1.27,1.85,3.33,2.65,2.3,2.31,1.45,0.841,1.08,0.653,0.0861,1.01,1.21,1.65
TCTTGTAGATCAAGCTGGTTAAGAAAGCCTGAGT,-0.0681,-0.116,-0.611,0.0138,-0.299,0.383,-0.868,1.04,2.54,1.73,1.49,0.0134,0.281,0.0135,-0.627,0.0638,0.0966,-0.059,-0.593,-0.304
CAAACTAGATCACCGGAAGGTCAAAGTCCGCATG,3.07,3.21,3.33,3.19,1.2,3.85,2.04,2.62,0.824,1.84,3.34,3.13,0.538,0.366,2.31,3.54,1.53,3.99,1.63,3.21
ATATGTAGGTTATCGGGTCACTCAGTTTGCGCAT,2.62,2.95,1.49,2.89,1.3,5.02,7.63,6,3.64,5.8,7.7,7.75,1.5,2.23,3.69,3.61,4.7,3.72,1.9,2.68
TCTCGGAGGACACGAAGGTCAGACCTTTCCAGAG,1.6,1.26,0.373,1.41,-0.66,2.19,0.782,1.53,2.38,2.04,1.65,0.996,-0.713,-0.138,1.39,2.12,0.898,2.4,0.387,3.59
TCTCGGAGGACACGAACGTCAGAGCTTTCCAGAG,0.0459,0.0114,-0.625,-0.532,-1.31,0.0688,0.0947,0.795,1.95,1.18,0.985,-0.0503,-0.617,-1.23,-1.43,-0.256,-0.522,-0.0977,-1.21,1.35
CCTAGCGGGCCAGGGTCACTCAAGCATTTCGCTT,2.02,1.7,-0.501,1.75,-1.09,3.22,0.585,1.45,-0.704,0.334,-0.418,0.39,-1.58,-1.58,0.563,2.61,-0.612,3.38,-0.206,2.53
CAAACTAGGTCACGAATGGTCAAAGTCGAATGAC,4.48,5.29,0.845,3.46,0.546,5.82,9.24,7.45,5.7,7.36,8.28,9.26,2.84,3.79,2.55,2.47,0.0543,3.22,0.681,4.62
TCAGACAGGTGAAGGTAACTCTGGTACGCAGTCG,0.419,2.39,-0.038,1.46,-0.229,1.23,0.517,2.02,3.66,2.66,2.58,0.996,0.246,-0.784,0.246,0.678,0.0805,0.872,0.122,1.07
ACAGACAGGTGATGAAGTTAACTCAGGCTATCAT,-0.177,-0.305,-0.307,-0.225,-0.182,-0.03,0.514,-0.0899,-0.051,-0.038,-0.14,0.266,0.864,0.239,0.153,0.166,0.125,0.133,0.502,-0.00565
TCTGCTAGGTCAACGATGGGCAGCTAATCTGCTA,3.19,2.29,-0.252,1.2,-0.397,2.94,2.47,3.01,1.85,2.49,4.14,4,1.49,-0.401,0.59,0.836,-1.21,1.73,-1.18,4.19
GATACAGCGTCAAGGCCAGAGTACGCGTATTGAT,-0.565,-0.762,-0.347,-0.832,-0.969,-0.514,0.602,-0.494,-0.309,-0.649,-0.697,-0.358,-0.853,-0.941,-0.474,-0.434,-0.406,-0.6,-0.441,0.0727
TAGCCTAGGTCATGCGAGCCAGTATAGTGTCGGC,4.25,2.95,0.265,1.8,0.134,3.6,2.35,2.43,0.259,1.24,1.99,2.77,0.571,0.0763,1.17,1.38,-0.628,2.33,-0.182,3.72
TTACCAAGGTGAGCTGAGGTCGTTGACCCAACTC,2.54,2.48,-0.484,1.43,-0.784,2.06,0.441,0.96,-0.036,0.348,0.928,2.03,0.277,-0.41,0.266,5.01,0.193,2.57,-0.539,1.91
CCTACTTGGCCAAGGTCATTGATCAGTCAAAGCA,3.65,4.26,1.93,3.87,1.21,4,1.27,2.15,0.389,1.41,1.37,2.08,-0.0462,-0.266,2.44,3.9,1.45,3.57,1.49,3.49
CCTTACGAGTCAAGGTTATAGCACGGGTGGTACG,0.585,0.946,-0.0296,0.739,0.332,1.28,0.716,0.135,-0.0857,-0.0269,-0.121,0.156,-0.0742,-0.146,1.14,0.823,0.506,0.888,0.784,1.07
